Experimental data as given in PubChem BioAssay (NCATS).
Inconclusive results are not listed. Active and inactive are the calls of the source. Calls come from the whole dose curve; as a rule, active = well fitted curve in the direction sought with a large enough effect; inconclusive = small, poorly fitted or top-dose-only effect, or another doubt; inactive = no such curve, though single readings can be large; an effect the other way counts as inactive or inconclusive.

Key:
[1] = Quantitative High-Throughput drug screen in 47 multiple myeloma cell lines against the NCATS MIPE library collection: MOLP8_DSMZ cell viability assay (AID 1918977);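 note: 100% = DMSO-only wells and 0% = media-only wells without cells; nearly all actives have a fitted effect of over 45% in size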
In short: (§1)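 ATP-based luminescence (CellTiter-Glo, 5 min RT incubation) quantified surviving cells following two days' treatment with MIPE 4.0 agents at 37 °C, 5% CO2.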

[2] = Quantitative High-Throughput drug screen in 47 multiple myeloma cell lines against the NCATS MIPE library collection: NCIH929_DSMZ cell viability assay (AID 1918978); note: nearly all actives have a fitted effect of over 35% in size; note: potency is the fitted concentration of half-maximal effect
In short: as §1

[3] = Quantitative High-Throughput drug screen in 47 multiple myeloma cell lines against the NCATS MIPE library collection: LP1_DSMZ cell viability assay (AID 1918982); note: nearly all actives have a fitted effect of over 35% in size; note: potency is the fitted concentration of half-maximal effect
In short: as §1

[4] = Quantitative High-Throughput drug screen in 47 multiple myeloma cell lines against the NCATS MIPE library collection: KMS34_JCRB cell viability assay (AID 1918985);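 note: 100% = DMSO-only wells and 0% = media-only wells; nearly all actives have a fitted effect of over 40% in size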
In short: as §1

[5] = Quantitative High-Throughput drug screen in 47 multiple myeloma cell lines against the NCATS MIPE library collection: OPM1_PLB cell viability assay (AID 1918989); note: nearly all actives have a fitted effect of over 40% in size; note: potency is the fitted concentration of half-maximal effect
In short: as §1

[6] = Quantitative High-Throughput drug screen in 47 multiple myeloma cell lines against the NCATS MIPE library collection: SKMM1_PLB cell viability assay (AID 1919863); settings: SKMM1 myeloma viability, CellTiter-Glo ATP, 48 h; viability: stronger effect = lower value; note: nearly all actives have a fitted effect of over 35% in size; note: potency is the fitted concentration of half-maximal effect; for viability: series mostly up to about 46 µM
In short: as §1

[7] = Quantitative High-Throughput drug screen in 47 multiple myeloma cell lines against the NCATS MIPE library collection: XG6_PLB cell viability assay (AID 1919865); note: nearly all actives have a fitted effect of over 40% in size; note: potency is the fitted concentration of half-maximal effect
In short: as §1

[8] = Quantitative High-Throughput drug screen in 47 multiple myeloma cell lines against the NCATS MIPE library collection: XG1_PLB cell viability assay (AID 1919866); note: nearly all actives have a fitted effect of over 35% in size; note: potency is the fitted concentration of half-maximal effect
In short: as §1

[9] = Quantitative High-Throughput drug screen in 47 multiple myeloma cell lines against the NCATS MIPE library collection: VP6_DJ cell viability assay (AID 1919867); note: nearly all actives have a fitted effect of over 40% in size; note: potency is the fitted concentration of half-maximal effect
In short: as §1

[10] = Quantitative High-Throughput drug screen in 47 multiple myeloma cell lines against the NCATS MIPE library collection: UTMC2_PLB cell viability assay (AID 1919868); settings: CellTiter-Glo ATP luminescence, 48 h; viability (% of DMSO control): at 45.8 µM;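 note: 100% = DMSO-only wells and 0% = media-only wells without cells; nearly all actives have a fitted effect of over 55% in size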
In short: as §1

[11] = Quantitative High-Throughput drug screen in 47 multiple myeloma cell lines against the NCATS MIPE library collection: OCIMY1_PLB cell viability assay (AID 1918979)
In short: as §1

[12] = Quantitative High-Throughput drug screen in 47 multiple myeloma cell lines against the NCATS MIPE library collection: MM1R_ATCC cell viability assay (AID 1918981); note: nearly all actives have a fitted effect of over 35% in size
In short: as §1

[13] = Quantitative High-Throughput drug screen in 47 multiple myeloma cell lines against the NCATS MIPE library collection: KMS28PE_JCRB cell viability assay (AID 1918983); note: nearly all actives have a fitted effect of over 35% in size; note: potency is the fitted concentration of half-maximal effect
In short: as §1

[14] = Quantitative High-Throughput drug screen in 47 multiple myeloma cell lines against the NCATS MIPE library collection: L363_DSMZ cell viability assay (AID 1918984); note: nearly all actives have a fitted effect of over 40% in size; note: potency is the fitted concentration of half-maximal effect
In short: as §1

[15] = Quantitative High-Throughput drug screen in 47 multiple myeloma cell lines against the NCATS MIPE library collection: OCIMY7_PLB cell viability assay (AID 1918987); note: potency is the fitted concentration of half-maximal effect; nearly all actives have a fitted effect of over 65% in size
In short: as §1

[16] = Quantitative High-Throughput drug screen in 47 multiple myeloma cell lines against the NCATS MIPE library collection: OCIMY5_PLB cell viability assay (AID 1918988); note: nearly all actives have a fitted effect of over 65% in size; note: potency is the fitted concentration of half-maximal effect
In short: as §1

[17] = Quantitative High-Throughput drug screen in 47 multiple myeloma cell lines against the NCATS MIPE library collection: U266_ATCC cell viability assay (AID 1919864); note: nearly all actives have a fitted effect of over 35% in size; note: potency is the fitted concentration of half-maximal effect;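 for viability (% of DMSO control): 0% = media-only wells without cells and 100% = DMSO-only wells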
In short: as §1

[18] = Quantitative High-Throughput drug screen in 47 multiple myeloma cell lines against the NCATS MIPE library collection: MM1S_ATCC cell viability assay (AID 1918980); note: nearly all actives have a fitted effect of over 45% in size; note: potency is the fitted concentration of half-maximal effect
In short: as §1

[19] = Quantitative High-Throughput drug screen in 47 multiple myeloma cell lines against the NCATS MIPE library collection: MMM1_PLB cell viability assay (AID 1918976)
In short: as §1

CC(C)OC(=O)C1=CN(C(=O)c2ccc(F)c(F)c2)CC(C)(C)c2c1[nH]c1ccccc21
inactive: Potency [1] | Potency [2] | Potency [3] | Potency [4] | Potency [5] | viability [6] 104% | Potency [7] | Potency [8] | Potency [10]
active: Potency [9] 1.87 µM

COc1ccc(-c2oc3cc(OC)ccc3c2C(=O)c2ccc(C#N)cc2)cc1
inactive: Potency [1] | Potency [11] | Potency [12] | Potency [13] | Potency [4] | Potency [16] | Potency [5]
active: Potency [14] 3.32 µM | Potency [15] 14.8 µM | Potency [17] 16.6 µM | Potency [7] 3.32 µM | Potency [8] 8.33 µM

Cn1c(=O)c(F)c(Nc2ccc(I)cc2F)c2c(=O)n(C[C@@H](O)CO)cnc21
inactive: Potency [1] | Potency [11] | Potency [12] | Potency [3] | Potency [13] | Potency [4] | Potency [8]
active: Potency [17] 9.35 µM

Nc1nc2c(ncn2COCCO)c(=O)[nH]1
active: Potency [8] 18.7 µM
inactive: Potency [1] | Potency [2] | Potency [3] | Potency [13] | Potency [14] | Potency [4] | Potency [16] | Potency [5] | viability [6] 125% | Potency [17] | Potency [7] | Potency [9]

CCN(CC)CCCC(C)Nc1ccnc2cc(Cl)ccc12 (stereo not drawn)
inactive: Potency [1] | Potency [2] | Potency [11] | Potency [12] | Potency [3] | Potency [4] | viability [6] 95.1%
active: Potency [14] 0.935 µM | Potency [7] 10.5 µM | Potency [8] 10.5 µM | Potency [9] 11.8 µM

CN[C@@H](C)C(=O)N[C@H]1CCCC[C@H]2CC[C@@H](C(=O)N[C@@H](c3ccccc3)c3cn(CCCCc4ccc(CCCCn5cc([C@@H](NC(=O)[C@@H]6CC[C@@H]7CCCC[C@H](NC(=O)[C@H](C)NC)C(=O)N76)c6ccccc6)nn5)cc4)nn3)N2C1=O
inactive: Potency [1] | Potency [11] | Potency [4]
active: Potency [2] 8.33 µM | Potency [18] 18.7 µM | Potency [15] 0.001 µM | Potency [16] 16.6 µM | Potency [5] 16.6 µM | Potency [6] 3.7 nM | Potency [7] 20.9 µM | Potency [8] 23.5 µM | Potency [9] 18.7 µM

CCOc1cc(C=C2C(=O)N(c3ccccc3)N=C2C)cc(Cl)c1OCC(=O)OC
inactive: Potency [1] | Potency [11] | Potency [3] | viability [6] 106%
active: Potency [2] 2.64 µM | Potency [18] 7.43 µM | Potency [13] 6.62 µM | Potency [5] 23.5 µM

CCC(C)N(C)C(=O)c1cc2ccccc2c(-c2ccccc2Cl)n1 (stereo not drawn)
active: Potency [18] 23.5 µM | Potency [7] 8.33 µM | Potency [8] 5.26 µM | Potency [9] 6.62 µM
inactive: Potency [1] | Potency [2] | Potency [11] | Potency [12] | Potency [3] | Potency [5]

OCCC#Cc1nc(-c2ccc(F)cc2)c(-c2ccncc2)n1CCCc1ccccc1
active: Potency [2] 8.33 µM | Potency [14] 5.26 µM | Potency [15] 5.26 µM | Potency [5] 18.7 µM | Potency [8] 18.7 µM
inactive: Potency [1] | viability [6] 114% | Potency [17]

O=c1[nH]cnc2[nH]ncc12
inactive: Potency [1] | Potency [2] | Potency [12] | Potency [3] | Potency [13] | Potency [4] | Potency [17] | Potency [8]

CCCS(=O)(=O)Nc1ccc(F)c(C(=O)c2c[nH]c3ncc(-c4ccc(Cl)cc4)cc23)c1F
inactive: Potency [14]
active: Potency [19] 26.4 µM | Potency [3] 16.6 µM | Potency [16] 13.2 µM | Potency [17] 5.26 µM | Potency [7] 2.96 µM | Potency [8] 7.43 µM | Potency [9] 18.7 µM

O=C(O)CCc1ccc(NCc2cccc(Oc3ccccc3)c2)cc1
inactive: Potency [1] | Potency [2] | Potency [18] | Potency [3] | Potency [14] | Potency [4] | Potency [16] | viability [6] 111% | Potency [7] | Potency [8] | Potency [9]

CNC(=O)c1ccc(N2C(=S)N(c3ccc(C#N)c(C(F)(F)F)c3)C(=O)C2(C)C)cc1F
active: Potency [8] 13.2 µM
inactive: Potency [1] | Potency [2] | Potency [11] | Potency [3] | Potency [13] | Potency [14] | Potency [4] | Potency [16] | Potency [5]

O=NN(CCCl)C(=O)NCCCl
inactive: Potency [1] | Potency [2] | Potency [3] | Potency [14] | Potency [5] | viability [6] 118% | Potency [7] | Potency [8] | Potency [9]
